The record followed here is PubChem BioAssay AID1851 (National Center for Advancing Translational Sciences (NCATS), 2009).

Where “and” joins values, the source holds several entries; their conditions need not be identical. Identical values can stand only once. The campaign covered roughly 16,000 compounds. About 5,800 (36%) were called active. Another 23% or so got no clear call; they are omitted. The list shows a part of the results. Values without a mark were called inactive. Calls follow the shape of the dose curve; as a rule, active = well fitted curve in the direction sought with a large enough effect; inconclusive = small, poorly fitted or top-dose-only effect, or effect the other way; inactive = no such curve, though single readings can be large or run the other way.

The term AC50 denotes the midpoint of the concentration-response curve, whichever way the signal moves.
% is scaled to controls: 0 for no effect and ±100 for the full control effect.

For the experiment, the target named is Cytochrome P450 2C19 (Homo sapiens) (UniProt P33261). The experiment in a line: Cytochrome panel assay with activity outcomes. Conditions: recombinant CYP, pro-luciferin dealkylation, luminescence, p450-cyp2c19; series mostly up to 57.1 µM; activity, negative = inhibition: at the top concentration.
Cytochrome P450 2C19 (Homo sapiens), sequence (P33261 whole entry, looked up): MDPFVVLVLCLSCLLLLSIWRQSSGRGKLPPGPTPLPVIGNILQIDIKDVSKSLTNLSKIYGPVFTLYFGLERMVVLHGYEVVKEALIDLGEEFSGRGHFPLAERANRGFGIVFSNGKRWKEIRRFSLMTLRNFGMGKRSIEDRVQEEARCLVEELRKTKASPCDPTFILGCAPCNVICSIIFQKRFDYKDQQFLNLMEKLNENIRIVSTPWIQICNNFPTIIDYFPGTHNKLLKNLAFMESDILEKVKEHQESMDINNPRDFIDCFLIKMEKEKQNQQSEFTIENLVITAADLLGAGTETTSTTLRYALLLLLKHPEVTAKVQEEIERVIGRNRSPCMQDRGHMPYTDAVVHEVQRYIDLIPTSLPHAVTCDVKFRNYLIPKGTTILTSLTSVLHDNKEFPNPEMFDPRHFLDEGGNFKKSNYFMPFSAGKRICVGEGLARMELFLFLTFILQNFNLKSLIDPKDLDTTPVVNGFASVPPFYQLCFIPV
In the case of `Cc1ccccc1-c1cc(NCc2cccnc2)ncn1`, the AC50 was 10 µM (active). In the case of `CN(C)C(=O)c1ccc(-c2cncnc2Nc2ccccc2)cc1`, the “activity, negative = inhibition” value is -27.6%. With `C=CCSc1nc(Oc2ccccc2)c2sccc2n1`, the AC50 was 2.24 µM (active).

Turning to `Cc1cccc(C)c1OC1(c2ccccc2)OC(=O)c2ccccc21` (stereo not drawn), the concentration at half-maximal activity (AC50) was 0.251 µM (active). As to `Clc1ccc(Sc2ccc(/C=N/n3cnnc3)o2)cc1`, the AC50 is 2.82 µM (active).

Consider `COc1ccc(NC(=O)N2CC3(CCN(S(C)(=O)=O)CC3)C2)cc1`, for which the “activity, negative = inhibition” value is -23%. In the case of `CCC(=O)Nc1nonc1-c1nc2ccccc2n1N(C(=O)CC)C(=O)CC`, the “activity, negative = inhibition” value is -13.8%.

Take `O=C(N/N=C/C=C/c1ccccc1)c1cc2c(ccc3ccccc32)o1`: the “activity, negative = inhibition” value was 28.5%. `C=CCNc1cnn(-c2ccc(C)cc2)c(=O)c1Cl`: the AC50 is 11.2 µM (active). The same measure, in the same setting: the value for `Cc1ccccc1NC(=O)CSc1nnc(-c2ccccc2)n1-c1ccccc1` was 2.24 µM (active).

Take `Cc1cccc(CNc2cc(-c3cccc(C#N)c3)ncn2)c1`: the AC50 is 6.31 µM (active). In the case of `CCOC(=O)C1C(=O)C=C(/C=C/c2ccccc2)CC1c1ccc(Cl)cc1` (stereo not drawn), the concentration at half-maximal activity (AC50) was 8.91 µM (active). For `N[C@@H](C(=O)O)c1cc(O)ccc1Cl`, the “activity, negative = inhibition” value was -10%. As to `CC(/C=N/NC(=O)c1cccc([N+](=O)[O-])c1)=C\c1ccccc1`, the “activity, negative = inhibition” value was -12%.

For the compound `O=C(SCc1cccc2ccccc12)c1ccc(Cl)cc1`, the AC50 was 1.58 µM (active). As to `Cc1nc2sccc2c(=O)n1-c1cccc(Cl)c1`, the AC50 was 0.794 µM (active). With `COC(=O)[C@H](CCSC)NC(=O)C/C=C\[C@@H](C)[C@@H](CO)OC`, the activity, negative = inhibition was -1.07% [at 11.4 µM]. Turning to `COc1cc(CC(=O)O)ccc1O`, the “activity, negative = inhibition” value is 21.8%. On the same count and under the same terms, the value for `Cc1cnn(-c2cc(N/N=C/c3ccccc3F)ncn2)c1` was -20.9%. Take `CC(C)CC(C(=O)NCC1CCCO1)N(C(=O)Cn1nnc(-c2ccc(F)cc2)n1)c1cccc(C(F)(F)F)c1` (stereo not drawn): the AC50 was 3.55 µM (active). On to `COc1ccc(OC)c(C2C(C(=O)Nc3nc4ccccc4s3)=C(C)NC3=C2C(=O)CCC3)c1` (stereo not drawn), for which the AC50 is 0.891 µM (active).

With `COC(=O)c1nnn(Cc2ccccc2)c1N`, the “activity, negative = inhibition” value is 3.49%. As for `O=C(NC(=S)N(Cc1ccccc1)Cc1ccccc1)c1ccccc1F`, the half-maximal activity concentration (AC50) is 2.24 µM (active). As for `CN1CCN(c2nc3cc(C(F)(F)F)ccc3n3cccc23)CC1`, the AC50 was 12.6 µM (active). In the case of `N#Cc1cc2[nH]c(=O)c(=O)[nH]c2cc1[N+](=O)[O-]`, the AC50 entry is “inactive”. Consider `CCCCC(=O)NC(Nc1cc(C)ccn1)(C(=O)OCC)C(F)(F)F` (stereo not drawn), for which the AC50 was 1.41 µM (active). With `Cc1cc(=O)c2ccccc2[nH]1`, the “activity, negative = inhibition” value is -24.5%. On to `Cc1nc2c(C(=O)N3CCOCC3)cnn2c(C)c1Cc1ccc(Cl)cc1`, for which the concentration at half-maximal activity (AC50) was 2.24 µM (active).

`O=C(N/N=C/c1ccc([N+](=O)[O-])s1)c1ccccc1Br`: the AC50 was 28.2 µM (active). Consider `COCCn1c(=O)c(-c2cn(C)c3ccccc23)nc2cnc(Oc3cccc(Cl)c3)nc21`, for which the “activity, negative = inhibition” value was -13.6%. Turning to `CCOc1ccc(C(F)(F)F)cc1NC(C)=O`, the AC50 is 28.2 µM (active). In the case of `CS[C@@H](CC(=O)O)C(=O)O`, the activity, negative = inhibition is 17.7% [at 11.4 µM]. For `O=C(CSc1nc2ccccc2o1)Nc1nc2ccccc2s1`, the AC50 was 1.78 µM (active). Take `O=C(OC(C(=O)NC1CCCC1)c1ccncc1)C1=Cc2ccccc2OC1` (stereo not drawn): the AC50 was 1.12 µM (active).

Turning to `C=CCn1cc(/C=N\NC(=O)c2cc3c(ccc4ccccc43)o2)c2ccccc21`, the AC50 was 4.47 µM (active). For `Cc1cnc2cc(Cl)ccc2c1SCC(=O)O`, the activity, negative = inhibition is 24.8% [at 11.4 µM]. As for `CC(C)(C)c1ccc(CN(Cc2ccco2)Cc2nnnn2C2CCCC2)cc1`, the concentration at half-maximal activity (AC50) was 2.24 µM (active).

As for `CC(C)NC(=O)N1CC[C@@]2(CCCN(C(=O)c3cc(C(F)(F)F)cc(C(F)(F)F)c3)C2)C1`, the “activity, negative = inhibition” value was 30.6%. `CCN(CC)S(=O)(=O)c1cccc(C(=O)N[C@H](C(=O)OCC(=O)NC(=O)NC)C(C)C)c1`: the AC50 is 7.94 µM (active). As to `Cc1cccc(CNc2ncncc2-c2ccccc2C)c1`, the AC50 is 1 µM (active). Still for that read-out and setting: under `Cc1ccc(S(=O)(=O)NNc2ccccc2)cc1` stands 2.82 µM (active). For `COc1ccc(-c2ccc3c(n2)CCCN3C[C@H](O)CN2CCCc3nc(-c4ccc(Br)cc4)ccc32)cc1`, the activity, negative = inhibition is 0.393% [at 11.4 µM] and -39.5% [at 11.4 µM]. For the compound `CCOCC(=O)Nc1cc(-c2cn3cccnc3n2)ccc1C`, the “activity, negative = inhibition” value was 29.5%.

`CC[N+](C)(C)c1cccc(O)c1`: the “activity, negative = inhibition” value is 3.62%. `O=C(O)c1ccc(CSc2nc3ccccc3o2)cc1`: the AC50 is 35.5 µM (active). With `C[C@@H]1CN(CCCn2c3ccccc3c3ccccc32)C[C@H](C)N1`, the AC50 was 3.16 µM (active). As for `COc1ccc(-c2nc(-c3ccccc3)c(-c3cc([N+](=O)[O-])ccc3C)[nH]2)cc1O`, the AC50 was 8.91 µM (active). As to `COC(=O)C1CC1C(NC(=O)[C@H]1CCCCN1)c1ccccc1` (stereo partly drawn), the “activity, negative = inhibition” value was -41%.
